Key:
Settings in all cases: concentration: 1 μM, replicates: in singlicate; n = 1
[1] = tested on: CSNK1G1
[2] = tested on: CSNK1G2
[3] = tested on: CSNK1G3
[4] = tested on: CSNK2A1
[5] = tested on: CSNK2A2
[6] = tested on: T1, CTK
T1 construct: gene MATK

[7] = tested on: DAPK1
[8] = tested on: DAPK2
[9] = tested on: DAPK3
[10] = tested on: T2, DCAMKL1
T2 construct: gene DCLK1

[11] = tested on: T3, DCAMKL2
T3 construct: gene DCLK2

[12] = tested on: T4, DCAMKL3
T4 construct: gene DCLK3

[13] = tested on: DDR1
[14] = tested on: DDR2
[15] = tested on: T5, DLK
T5 construct: gene MAP3K12

[16] = tested on: T6, DMPK2
T6 construct: gene CDC42BPG

[17] = tested on: DMPK
[18] = tested on: T7, DRAK1
T7 construct: gene STK17A

[19] = tested on: T8, DRAK2
T8 construct: gene STK17B

[20] = tested on: DYRK1A
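Note: KINOMEscan kinase panel screen.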

Structure (SMILES)	%Inh [1]	%Inh [2]	%Inh [3]	%Inh [4]	%Inh [5]	%Inh [6]	%Inh [7]	%Inh [8]	%Inh [9]	%Inh [10]	%Inh [11]	%Inh [12]	%Inh [13]	%Inh [14]	%Inh [15]	%Inh [16]	%Inh [17]	%Inh [18]	%Inh [19]	%Inh [20]
CN(c1ccc(F)c(NC(=O)c2cccc(OC(C)(C)C#N)c2Cl)c1)c1ccc2nc(NC(=O)C3CC3)sc2n1	0%	12%	0%	35%	10%	13%	4%	0%	4%	0%	0%	0%	100%	97%	2%	14%	0%	0%	0%	0%
Cc1ccc(NC(=O)c2ccc(Cl)c(Cl)c2)cc1-c1ccc(C(=O)Nc2ccncc2)cc1 [GSK1398460]	12%	16%	36%	0%	2%	0%	11%	0%	18%	22%	10%	17%	100%	69%	0%	0%	0%	0%	3%	14%
O=C(O)C(F)(F)F.O=c1[nH]ccc2nc(N[C@@H]3CCNC3)nc(Nc3cc(Cl)cc(Cl)c3)c12 [GSK2188764]	77%	94.2%	95.1%	98.9%	100%	0%	97.3%	97.4%	100%	86%	52%	82%	0%	18%	43%	41%	98.3%	99.7%	79%	3%
CC(=O)Nc1cn2nc(Oc3cccc(NC(=O)c4cccc(C(F)(F)F)c4)c3)ccc2n1	3%	0%	41%	0%	0%	0%	0%	1%	6%	20%	24%	9%	98.3%	100%	0%	1%	0%	0%	11%	0%
O=C(Nc1n[nH]c2nc(-c3cccc(O)c3)ccc12)C1CC1 [SB-711805]	6%	0%	25%	52%	82%	0%	17%	0%	23%	17%	0%	49%	0%	20%	0%	0%	0%	24%	12%	76%
Cn1cc(-c2ccc3c(c2)CCN3C(=O)Cc2cc(F)cc(F)c2F)c2c(N)ncnc21 [GSK2634140]	23%	8%	18%	12%	0%	0%	0%	0%	0%	0%	0%	0%	72%	27%	31%	56%	0%	0%	0%	16%
Cl.O=C(Nc1ccc(Oc2ccc3[nH]c(NC(=O)c4ccco4)nc3c2)cc1)Nc1cc(C(F)(F)F)ccc1F [GW683134]	0%	0%	7%	9%	0%	6%	3%	0%	20%	19%	7%	0%	100%	95.7%	22%	0%	0%	0%	0%	13%
COc1cccc(NC(=O)NCCNc2ccnc(Nc3ccc(F)cc3)n2)c1 [GSK1379879]	0%	0%	23%	0%	7%	0%	0%	0%	17%	9%	0%	0%	7%	1%	21%	0%	0%	0%	31%	10%
Nc1ncc(-c2cn[nH]c2)c2scc(-c3ccc4c(c3)CCN4C(=O)Cc3ccccc3)c12 [GSK2593067]	6%	24%	27%	11%	0%	12%	0%	0%	22%	0%	5%	0%	98.4%	22%	18%	90.3%	0%	0%	0%	20%
CC(C)(C)c1ccc(C(=O)Nc2cn3cc(-n4ccnc4)ccc3n2)cc1	0%	12%	0%	0%	7%	24%	0%	16%	2%	29%	0%	0%	0%	2%	0%	4%	0%	20%	35%	91.4%
Fc1cc(Cl)ccc1Nc1ccnc2cc(-c3ccc(CN4CCSCC4)o3)ccc12 [GW560106]	0%	0%	14%	0%	100%	0%	0%	0%	11%	7%	0%	42%	96.1%	69%	46%	0%	8%	23%	0%	0%
CNc1nccc(-c2ccc3c(N)n[nH]c3c2)n1 [GSK2206003]	14%	0%	33%	43%	62%	0%	29%	31%	39%	0%	1%	72%	0%	29%	34%	0%	0%	99.2%	83%	98.8%
Cc1ccc(-c2ccc3occ(-c4ccc(S(C)=O)cc4)c3c2)nn1 (centres unmarked)	0%	0%	0%	0%	10%	0%	0%	0%	0%	4%	0%	21%	0%	16%	0%	0%	8%	10%	22%	0%
COc1ccc(NC(=O)c2ccoc2)cc1-c1ccc(C(=O)NCC2CC2)cc1 [GW810437]	0%	0%	0%	0%	0%	15%	0%	17%	13%	0%	17%	12%	0%	50%	0%	0%	1%	6%	7%	0%
CS(=O)(=O)c1cccc(CNc2nc(Nc3ccc4c(c3)CCC(=O)N4)ncc2C(F)(F)F)c1	0%	4%	0%	17%	51%	0%	0%	0%	11%	36%	0%	99.4%	0%	2%	13%	0%	0%	95.6%	98.3%	85%
Cc1ccc(C)c(NC(=O)Nc2ccc(C)c(-c3ccc(C(=O)Nc4ccncc4)cc3)c2)c1 [GSK1398473]	3%	15%	32%	15%	0%	0%	26%	0%	2%	13%	0%	13%	99.8%	72%	0%	1%	4%	0%	0%	36%

Reference: article PMC5540273 (PLoS ONE, 2017)
